Test results taken from paper PMC5540273 (PLoS ONE, 2017).

Tested on: ROCK1
Conditions: concentration: 1 μM, replicates: in singlicate; n = 1
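Note: KINOMEscan kinase panel screen.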

SMILES	%Inh
Cl.O=S(=O)(c1cccc(F)c1)c1ccc(Nc2ncnc3cc(Br)sc23)cc1Cl [GSK306886]	9%
O=C(NCCCN1CCCC1=O)c1cnc(NCc2cc(Cl)ccc2Cl)nc1NC1CCNCC1	0%
Cl.Cn1ccc(-c2cccc(Nc3ccnc4cc(-c5nccs5)ccc34)c2)n1 [GW525701]	26%
CC(C)(C)OC(=O)NC1CCCN(c2cc(-c3ccc4c(N)n[nH]c4c3)nc(N)n2)C1 (centres unmarked) [GSK2286096]	0%
Cn1ccc2ncnc(Nc3ccc(Oc4cccc(Cl)c4)c(Cl)c3)c21	3%
O=C(Nc1ccccc1)Nc1ccc(Oc2ccc3nccn3n2)cc1	0%
CSc1nn2c(=O)cc(N3CCOCC3)nc2n1Cc1cccc(Cl)c1Cl [GSK2347225]	15%
COC(=O)c1cccc(NC(=O)NCCNc2ccnc(Nc3ccc(F)cc3)n2)c1 [GSK1379883]	25%
CCn1c(-c2ccncc2)nc2cnccc21 [SB-735216]	31%
Fc1cccc(COc2ccc(Nc3ncnc4cc[nH]c34)cc2Cl)c1	0%
O=C(Nc1n[nH]c2nc(-c3ccco3)c(Br)cc12)c1ccc(CN2CCCC2)cc1.O=C(O)[C@H](O)[C@@H](O)C(=O)O [SB-742352]	0%
CCC(CC)(CC)n1cnc2c(N)ncnc21 [SKF-97620]	44%
O=C(CCO)NCCn1ccc2ncnc(Nc3ccc(Oc4cccc(C(F)(F)F)c4)c(Cl)c3)c21	0%
OCCOCCn1ccc2ncnc(Nc3ccc(Oc4cccc(Cl)c4)c(Cl)c3)c21	0%
Clc1cccc(-c2nc(Nc3ccncc3)c3ccccc3n2)c1 [GW873004]	0%
COc1ccc(NC(=O)c2ccc(-c3cc(-c4nnc(C)o4)ccc3C)cc2)cc1 [GW595885]	10%
O=C(Nc1ccccc1F)NC1CCN(c2ccnc(Nc3ccc(F)cc3)n2)C1 (centres unmarked) [GSK1379722]	11%
Nc1nc(-c2ccc3c(N)n[nH]c3c2)cc(N2CCCCC2)n1 [GSK2228768]	0%

SMILES	%Inh
CN1CCC(n2cnc(-c3ccc(F)cc3)c2-c2ccnc(NC3CCNCC3)n2)CC1 [SB-229482]	35%
Clc1cc(Nc2ncnc3cc[nH]c23)ccc1OCc1ccccn1	0%
COc1cc2c(Nc3cccc(NC(=O)c4ccccc4)c3)ncnc2cc1OCCCN1CCOCC1 [GSK223810]	34%
CCc1nc(-c2cccc(N(C)S(=O)(=O)c3ccccc3)c2)c(-c2ccnc(Nc3ccc(N4CCN(C(C)=O)CC4)nc3)n2)s1 [GSK1645895]	0%
Cc1ccc(O)cc1Nc1cc(C(F)(F)F)nc2ccc(-c3ccncc3)cc12 [GW630823]	0%
c1ccc(-c2ccc3c(-c4ccnc(Nc5ccc6c(c5)OCCO6)n4)cnn3n2)cc1 [GW818941]	28%
CSc1ccc(NC2=C(c3ccccc3Cl)C(=O)NC2=O)cc1 [SB-342411]	0%
CS(=O)(=O)CCNCc1ccc(-c2ccc3ncnc(Nc4ccc(OCc5ccccc5)c(Cl)c4)c3c2)o1.Cl [GW574783]	22%
COc1cc2ncnc(Nc3ccc(OCc4ccccc4Br)c(Cl)c3)c2cc1OC.Cl [GI261590]	16%
CC(C)N1CCC(n2cnc(-c3ccc(F)cc3)c2-c2ccnc(N)n2)CC1 [SB-223132]	1%
Cn1cc(-c2ccc3c(c2)CCN3C(=O)Cc2cccc(C(F)(F)F)c2)c2c(N)ncnc21 [GSK2606414]	4%
COc1ccc(Nc2nccc(N3CCC(NC(=O)c4cccc(NC(C)=O)c4)C3)n2)cc1 (centres unmarked) [GSK1379732]	33%
CN1c2ccc(-c3ccc(C(=O)NCCO)cc3)cc2-c2[nH]ncc2S1(=O)=O	0%
N#Cc1ccc(Oc2ccc(Nc3ncnc4cc[nH]c34)cc2Cl)cc1	2%
Cl.c1ccc(Cn2ncc3cc(Nc4ncnc5ccccc45)ccc32)cc1 [GW273749]	12%
Nc1nccc2scc(-c3ccc4c(c3)CCN4C(=O)Cc3cc(F)ccc3F)c12 [GSK2587663]	28%
Nc1nc(-c2cccnc2)c(-c2ccnc3ccccc23)s1 [GW684083]	44%
